Screening data deposited in PubChem BioAssay by several laboratories.
Bcl-xL primary = Bcl-xL (human) inhibition; Q07817; GST-Bcl-xL / FITC-Bim BH3 peptide fluorescence polarization; inhibition, % at 10.9 µM; 320,000 tested, 0.7% active; AID 2129;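 active = inhibition above the mean of all tested compounds plus 3 SD, cutoff set per campaign, cut at about 30% in these data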;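 note: 0% = DMSO wells and 100% = unlabeled Bim-BH3 peptide competitor; inhibitors lower millipolarization by displacing the labeled peptide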
MCL1-BIM inh = disrupts human MCL1 binding to BIM-BH3 peptide; inhibition, % at 10.9 µM; GST-MCL1 / FITC-Bim-BH3 fluorescence polarization; 320,000 tested, 0.68% active;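 active = inhibition above the mean inhibition of all tested compounds plus 3 SD, set per campaign, cut at about 40% in these data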;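 note: 0% = DMSO wells and 100% = unlabeled Bim-BH3 peptide control; higher means more loss of mP so more displacement of Bim peptide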
EBV gp42 block = blocks Epstein-Barr virus glycoprotein 42 binding; Fluorescence polarization binding assay, mP read-out; 220,000 tested, 0.42% active; inhibition, % (tested at 21.74 µM); Q1HVG2; in the data active = inhibition above about 50%
GLD-1 TGE inh = GLD-1-TGE RNA interaction inhibition (C. elegans); Q17339; 320,000 tested, 0.44% active; purified GLD-1 + fluorescein TGE RNA, fluorescence polarization; AID 2280; inhibition, % at 5.96 µM;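 active = percent inhibition above a per-plate cutoff, the plate mean of test compounds plus 3 SD, cut at about 30% in these data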;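 note: 0% = DMSO wells with GLD-1 and probe and 100% = wells lacking GLD-1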
Target sequence (Q17339 whole entry, looked up): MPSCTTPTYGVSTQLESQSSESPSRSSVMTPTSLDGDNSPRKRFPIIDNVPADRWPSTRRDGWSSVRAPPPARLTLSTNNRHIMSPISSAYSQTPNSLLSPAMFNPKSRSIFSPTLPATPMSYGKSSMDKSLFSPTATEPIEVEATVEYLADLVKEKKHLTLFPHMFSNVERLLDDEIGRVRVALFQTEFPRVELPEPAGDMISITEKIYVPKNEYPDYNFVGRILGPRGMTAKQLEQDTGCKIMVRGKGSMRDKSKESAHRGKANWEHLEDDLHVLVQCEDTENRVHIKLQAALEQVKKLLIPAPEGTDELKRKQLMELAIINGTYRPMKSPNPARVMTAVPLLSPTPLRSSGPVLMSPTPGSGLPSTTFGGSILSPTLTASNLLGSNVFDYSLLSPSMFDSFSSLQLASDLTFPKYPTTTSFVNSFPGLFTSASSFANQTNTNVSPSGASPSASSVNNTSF
eLon inh = inhibitors of E. coli Lon protease; AID 602123; purified E. coli Lon protease, fluorescence polarization; inhibition, % at 7.94 µM; 360,000 tested, 0.42% active; P0A9M0; in the data active = inhibition above about 13%, passing the limit was not always enough;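 note: 0% = enzyme with probe and DMSO and 100% = no enzyme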
MEX-5 binding = C. elegans MEX-5 TCR-2 RNA binding activity | Q9XUB2 | MEX-5/FITC-TCR2 RNA binding, fluorescence polarization; active compounds read low | activity score (negative = inhibition of binding), % at 10 µM | 300,000 tested, 0.38% active;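 active = inhibition past about -25% in most replicates, and total fluorescence under double the plate's negative control median, limit read from the data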;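 note: 0% = DMSO and -100% = 5 µM competing unlabeled TCR2 RNA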
E coli Lon conf = confirmation of E. coli Lon protease inhibitors. 1,400 tested, 31% active. purified E. coli Lon, fluorescence polarization. inhibition, % at 7.94 µM. shares compounds with eLon inh; in the data active = inhibition above about 16%;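 note: 0% = enzyme with probe and DMSO and 100% = no enzyme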
Numbers without * were called inactive. Compounds with a hit are over-represented: about 1.5% of the library has one in this group of screens.

What do the screens show for `O=C1CS/C(=N\N=C\c2ccco2)N1c1ccccc1`?
Bcl-xL primary: 6.6; MCL1-BIM inh: 21.1; EBV gp42 block: 7.1; GLD-1 TGE inh: -2.9; eLon inh: -3.3; MEX-5 binding: 1.0

What do the screens show for `COc1ccc(NC(=O)C2(C)CCN2Cc2csc3ccccc23)cc1OC` (configuration not stated)?
eLon inh: -12.1

What do the screens show for `COc1ccc([N+](=O)[O-])cc1NC(=O)C(C)c1ccccc1` (configuration not stated)?
Bcl-xL primary: 1.1; MCL1-BIM inh: 8.8; EBV gp42 block: -7.8; GLD-1 TGE inh: 1.8; eLon inh: 21.8*; MEX-5 binding: -1.6; E coli Lon conf: -0.7

How did CCC(=O)c1ccc(OCC(=O)OCC(=O)NCC2CCCO2)cc1 (configuration not stated) do in these assays?
Bcl-xL primary: -1.0; MCL1-BIM inh: -8.9; GLD-1 TGE inh: -0.1; eLon inh: -3.8; MEX-5 binding: -1.5

Results for Cc1ccc(S(=O)(=O)C(C#N)c2nc3ccccc3nc2OC(C)C)cc1 (configuration not stated) ?
Bcl-xL primary: 6.1; MCL1-BIM inh: 1.3; EBV gp42 block: -0.3; GLD-1 TGE inh: 0.6; eLon inh: -7.5; MEX-5 binding: -8.5

What do the screens show for `Cc1cc(C)cc(C(=O)Nc2ccncc2)c1`?
Bcl-xL primary: -6.8; MCL1-BIM inh: -6.2; GLD-1 TGE inh: -9.4; eLon inh: 18.9*; MEX-5 binding: 2.8; E coli Lon conf: -5.3

Results for COc1ccc(-c2oc3cc(O)c(OC)c(O)c3c(=O)c2OC)cc1 ?
Bcl-xL primary: 0.8; MCL1-BIM inh: 0.9; EBV gp42 block: -20.7; GLD-1 TGE inh: 1.0; eLon inh: -3.6; MEX-5 binding: -3.0

What do the screens show for `CCCCn1c(SCC(=O)Nc2ccc3c(c2)CCC3)nc2ccccc2c1=O`?
Bcl-xL primary: 4.1; MCL1-BIM inh: 0.5; EBV gp42 block: -4.8; GLD-1 TGE inh: 0.9; eLon inh: -6.1; MEX-5 binding: -1.1

What do the screens show for `Cc1[nH]n(-c2ccccc2)c(=O)c1/C=N/NC(=O)c1ccccc1F`?
Bcl-xL primary: 5.3; MCL1-BIM inh: 6.7; GLD-1 TGE inh: -1.6; eLon inh: 20.9*; MEX-5 binding: 1.7; E coli Lon conf: -5.7

How did COC(=O)C(C)Sc1nnc(Cc2cc(=O)[nH]c(=O)[nH]2)n1-c1ccc(Cl)cc1 (configuration not stated) do in these assays?
Bcl-xL primary: 20.5; MCL1-BIM inh: 20.6; EBV gp42 block: 0.5; GLD-1 TGE inh: 27.3; eLon inh: 37.2*; MEX-5 binding: -15.2; E coli Lon conf: 8.1

How did Cc1ccc2c(c1)c1c(n2CC(O)CNC(C)(C)C)CCCC1 (configuration not stated) do in these assays?
EBV gp42 block: 4.2; eLon inh: 15.9*; E coli Lon conf: 9.6

Results for Cc1cccc(C)c1NC(=O)CNC(=O)CCNC(=O)c1ccco1 ?
Bcl-xL primary: -2.8; MCL1-BIM inh: -6.6; GLD-1 TGE inh: -1.0; eLon inh: -11.4

What do the screens show for `NC(=O)[C@@H]1CCCN1Cc1c(C(=O)N2CCN(C3CCCCC3)CC2)nc2ccccn12`?
Bcl-xL primary: 25.2; MCL1-BIM inh: 19.8; GLD-1 TGE inh: 12.9; eLon inh: -2.7; MEX-5 binding: -2.6

What do the screens show for `Cc1cc2nc3c(=O)n(C4CCCCC4)c(=O)[nH]c3nc2cc1N`?
EBV gp42 block: 141.5*; eLon inh: 75.1*; E coli Lon conf: 115.3*

Results for Cc1ncc([N+](=O)[O-])n1CC(=O)Nc1cccc(C(F)(F)F)c1 ?
Bcl-xL primary: 9.7; MCL1-BIM inh: 5.3; GLD-1 TGE inh: 1.1; eLon inh: 29.3*; MEX-5 binding: 3.9; E coli Lon conf: -91.4

How did CC(C(=O)N1CCCc2c1c(=O)oc1ccc(O)cc21)N1CCc2ccccc2C1 (configuration not stated) do in these assays?
Bcl-xL primary: 5.0; MCL1-BIM inh: -3.2; EBV gp42 block: -10.8; GLD-1 TGE inh: -6.0; eLon inh: 16.2*; MEX-5 binding: 0.1; E coli Lon conf: active

Results for COCCNc1nc(C)cc(-c2cc(C(=O)Nc3ccccc3)on2)n1 ?
Bcl-xL primary: 2.4; MCL1-BIM inh: 3.7; GLD-1 TGE inh: -5.4; eLon inh: 29.4*; MEX-5 binding: 1.6; E coli Lon conf: 3.1
